# In PubChem BioAssay (NCATS):
# Results filed as inconclusive are left out. Entries that show only a call come without a potency. Active and inactive are the calls of the source. Unless noted, calls follow the shape of the dose curve; as a rule, active = well fitted curve in the direction sought with a large enough effect; inconclusive = small, poorly fitted or top-dose-only effect, or another doubt; inactive = no such curve, though single readings can be large; an effect the other way counts as inactive or inconclusive.
# What was measured:
# [1] = Primary qHTS for inhibitors of La Crosse Virus (LACV) - induced cell death in SH-SY5Y cells (AID 1508616);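 also: top concentration of the series differs between compounds; higher means more rescue of cells from virus-induced death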
# Procedure, shortened: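 Screening measures cell viability in LACV-infected SH-SY5Y cultures. Compound was added before virus (0.01 MOI), and ATP was detected by luminescence 6 days later.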
# [2] = biological target: Calcium and integrin-binding protein 1 (Homo sapiens) (UniProt Q99828); assay: Validation qHTS for Identification of Calcium Integrin Binding protein 1 (CIB1) Competitor (AID 1508618)
# Procedure, shortened: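 Displacement of FITC-alphaIIb peptide (100 nM) from CIB1-GST (1 uM) is monitored by polarization in quantitative HTS format; buffer carries 5 mM CaCl2 and 125 mM NaCl at pH 7.4, incubations are at room temperature.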
# Papain (Carica papaya) = Papain (Carica papaya) (UniProt P00784); assay: Primary qHTS assay for inhibitors of the protease papain (AID 1645873);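 also: papain turnover of Z-FR-AMC read as the AMC fluorescence gain over 10 min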; also: potency is read from the fitted curve at half-maximal effect
# [3] = biological target: N-terminal Xaa-Pro-Lys N-methyltransferase 1 (Homo sapiens) (UniProt Q9BV86); assay: Confirmatory qHTS for Inhibitors of N-terminal methyltransferase 1 (NTMT1): MTaseGlo Assay (AID 1645874); also: potency is read from the fitted curve at half-maximal effect; nearly all actives have a fitted effect of over 65% in size
# Procedure, shortened: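 Enzyme mix (125 nM NTMT1, 100 uM SAM) + compound, 15 min RT; + 1 uM SPKRIA, 30 min RT, dark; MTase-Glo reagent 30 min, detection solution 30 min; luminescence. % inhibition vs no-enzyme/DMSO controls, 4-parameter Hill fit.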
# [4] = Counterscreen qHTS for small molecule stabilizers of the endoplasmic reticulum resident proteome: GLuc-NoTag assay (AID 1508627);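 also: SH-SY5Y cells given compound then 100 nM thapsigargin to empty ER calcium; series mostly up to about 76 µM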
# Procedure, shortened: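 Counterscreen line: SH-SY5Y-GLuc-NoTag cells, treated with compound 19 hr before a 4 hr, 100 nM thapsigargin calcium depletion. Secreted Gaussia luciferase in the medium was measured by luminescence after coelenterazine was added (0.07x final), with cells unlysed.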
# [5] = Confirmatory qHTS for small molecule stabilizers of the endoplasmic reticulum resident proteome: Secreted ER Calcium Modulated Protein (SERCaMP) assay (AID 1508628); also: potency is read from the fitted curve at half-maximal effect; nearly all actives have a fitted effect of over 40% in size
# Procedure, shortened: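 GLuc-SERCaMP-expressing SH-SY5Y cells, pretreated 16 h with compound, are challenged with thapsigargin to empty ER calcium stores; after 4 h, coelenterazine is added directly to the medium and luminescence is imaged.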
# [6] = Primary qHTS for small molecule stabilizers of the endoplasmic reticulum resident proteome: Secreted ER Calcium Modulated Protein (SERCaMP) assay (AID 1508630)
# Procedure, shortened: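 The SH-SY5Y reporter protocol was run at 3 concentrations up to 38.3 uM (primary) or 11 concentrations (follow-up): 16 h compound, 100 nM thapsigargin for 4 h, then extracellular luciferase luminescence.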
# [7] = Cytotoxicity counterscreen for inhibitors of SARS-CoV-2 cell entry (AID 1645845; calls by dose curve; also: nearly all actives have a fitted effect of over 50% in size); conditions: outcome: dose series up to 57.1 µM unless noted
# Procedure, shortened: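 ATP-content luminescence (ATPLite 1step, 15 min RT) read after 48 h compound exposure of Expi293F cells stably expressing human ACE2; normalized to cells-only wells and media-only wells.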
# [8] = Primary qHTS for inhibitors of nuclear receptor binding SET domain protein 2 (NSD2) in an isogenic RCH-ACV NSD2 p.E1099K mutant (9B) (AID 1645876); also: nearly all actives have a fitted effect of over 70% in size
# [9] = biological target: Calcium and integrin-binding protein 1 (Homo sapiens) (UniProt Q99828); assay: Primary qHTS for Identification of Calcium Integrin Binding Protein 1 (CIB1) Competitor (AID 1508620);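 also: GST tagged CIB1 binding a fluorescein labelled alphaIIb integrin peptide tracer; top concentration of the series differs between compounds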
# Procedure, shortened: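 CIB1-GST (1 uM final) and compound incubated 15 min at room temperature before adding FITC-alphaIIb peptide tracer (100 nM final). Competition for binding read by fluorescence polarization (ex 480, em 540) after another 15 min at room temperature.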
# [10] = biological target: Cytochrome P450 2D6 (Homo sapiens) (UniProt P10635); assay: Cytochrome P450 family 2 subfamily D member 6 (CYP2D6) small molecule antagonists: luciferase biochemical (cell-free) qHTS assay (AID 1645840; active = well fitted curve in the direction sought with a large enough effect in the repeat runs; an effect the other way counts as inactive or inconclusive; also: potency is read from the fitted curve at half-maximal effect; nearly all actives have a fitted effect of over 55% in size)
# Procedure, shortened: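 P450-Glo CYP2D6 system: proluciferin substrate converted by enzyme to luciferin, read by luminescence proportional to activity. Enzyme-substrate mix with compound 10 min at room temperature, then NADPH regeneration 1 h before detection reagent.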
# [11] = biological target: Cytochrome P450 2C9 (Homo sapiens) (UniProt P11712); assay: Cytochrome P450 family 2 subfamily C member 9 (CYP2C9) small molecule antagonists: luciferase biochemical (cell-free) qHTS assay (AID 1645842; active = well fitted curve in the direction sought with a large enough effect in the repeat runs; an effect the other way counts as inactive or inconclusive; also: potency is read from the fitted curve at half-maximal effect; nearly all actives have a fitted effect of over 55% in size)
# Procedure, shortened: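 P450-Glo CYP2C9 system: proluciferin substrate with enzyme in mix containing 0.4% BSA, 10 min at room temperature, then NADPH regeneration solution added and incubated 1 h at 37C. Detection reagent stopped reaction; luminescence read after 20 min as RLU.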
# Calcium and integrin-binding protein 1 (Homo sapiens), sequence (Q99828 whole entry, looked up): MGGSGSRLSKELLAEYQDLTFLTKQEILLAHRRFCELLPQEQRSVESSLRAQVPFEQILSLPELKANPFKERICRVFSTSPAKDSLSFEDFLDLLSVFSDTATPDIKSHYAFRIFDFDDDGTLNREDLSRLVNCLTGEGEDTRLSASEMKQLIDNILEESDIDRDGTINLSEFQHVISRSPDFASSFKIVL
# Papain (Carica papaya), sequence (P00784 whole entry, looked up): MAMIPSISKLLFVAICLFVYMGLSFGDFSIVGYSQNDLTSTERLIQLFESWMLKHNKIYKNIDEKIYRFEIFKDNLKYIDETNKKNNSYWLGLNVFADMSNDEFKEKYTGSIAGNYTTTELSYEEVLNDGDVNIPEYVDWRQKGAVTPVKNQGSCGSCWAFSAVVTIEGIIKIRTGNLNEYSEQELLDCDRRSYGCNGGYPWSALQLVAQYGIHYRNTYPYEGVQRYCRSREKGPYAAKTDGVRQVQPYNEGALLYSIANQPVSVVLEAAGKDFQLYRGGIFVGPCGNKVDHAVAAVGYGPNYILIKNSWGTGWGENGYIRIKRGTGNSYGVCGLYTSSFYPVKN
# Cytochrome P450 2D6 (Homo sapiens), sequence (P10635 whole entry, looked up): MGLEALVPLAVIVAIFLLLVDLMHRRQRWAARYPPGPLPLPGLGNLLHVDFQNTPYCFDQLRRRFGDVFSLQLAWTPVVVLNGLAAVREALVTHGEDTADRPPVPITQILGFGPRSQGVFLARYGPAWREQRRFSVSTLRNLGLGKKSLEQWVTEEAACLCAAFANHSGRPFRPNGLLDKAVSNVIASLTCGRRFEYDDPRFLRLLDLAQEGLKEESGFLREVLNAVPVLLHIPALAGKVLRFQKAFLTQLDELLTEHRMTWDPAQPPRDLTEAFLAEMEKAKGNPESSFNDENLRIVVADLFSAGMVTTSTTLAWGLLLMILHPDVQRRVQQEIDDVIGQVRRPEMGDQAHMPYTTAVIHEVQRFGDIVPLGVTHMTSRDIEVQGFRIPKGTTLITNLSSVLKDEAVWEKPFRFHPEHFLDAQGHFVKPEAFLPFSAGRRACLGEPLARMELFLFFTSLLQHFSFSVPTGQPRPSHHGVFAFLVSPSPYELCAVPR
# N-terminal Xaa-Pro-Lys N-methyltransferase 1 (Homo sapiens), sequence (Q9BV86 whole entry, looked up): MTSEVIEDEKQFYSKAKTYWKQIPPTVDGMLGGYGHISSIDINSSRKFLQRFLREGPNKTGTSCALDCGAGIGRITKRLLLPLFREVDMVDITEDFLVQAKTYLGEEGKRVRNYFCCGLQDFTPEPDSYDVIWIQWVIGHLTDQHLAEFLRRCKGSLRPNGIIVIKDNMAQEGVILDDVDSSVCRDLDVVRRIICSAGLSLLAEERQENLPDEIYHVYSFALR
# Cytochrome P450 2C9 (Homo sapiens), sequence (P11712 whole entry, looked up): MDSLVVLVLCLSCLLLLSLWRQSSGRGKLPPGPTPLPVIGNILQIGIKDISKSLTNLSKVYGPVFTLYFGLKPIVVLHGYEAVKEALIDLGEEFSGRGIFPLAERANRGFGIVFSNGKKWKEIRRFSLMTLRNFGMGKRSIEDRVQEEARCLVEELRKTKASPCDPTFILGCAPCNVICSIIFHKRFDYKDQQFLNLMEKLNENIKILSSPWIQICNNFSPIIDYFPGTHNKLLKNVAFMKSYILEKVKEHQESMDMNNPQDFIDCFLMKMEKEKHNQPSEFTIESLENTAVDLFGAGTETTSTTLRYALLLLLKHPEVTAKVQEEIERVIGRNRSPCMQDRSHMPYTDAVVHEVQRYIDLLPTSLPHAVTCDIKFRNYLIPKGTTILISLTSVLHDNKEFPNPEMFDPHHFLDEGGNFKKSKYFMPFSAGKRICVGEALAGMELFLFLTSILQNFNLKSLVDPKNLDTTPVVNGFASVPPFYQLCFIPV
smiles,measurement,setting,value
CC(C)(C)c1cc(C=C(C#N)C#N)cc(C(C)(C)C)c1O,Potency,[1],inactive
same,Potency,[2],inactive
same,Potency,Papain (Carica papaya),inactive
same,Potency,[3],38.8 µM (active)
CC(C)[C@@]1(NC(=O)[C@@H]2C[C@@H]3c4cccc5[nH]cc(c45)C[C@H]3N(C)C2)O[C@@]2(O)[C@@H]3CCCN3C(=O)[C@H](Cc3ccccc3)N2C1=O,Potency,[1],inactive
same,outcome,[4],inactive
same,Potency,[5],25.1 µM (active)
CCCN(CCC)[C@@H]1CCc2cccc(O)c2C1,Potency,[2],inactive
same,outcome,[6],inactive
same,Potency,Papain (Carica papaya),inactive
CNc1ccc2oc(C[C@H]3O[C@@]4(CC[C@H]3C)O[C@H]([C@H](C)C(=O)c3ccc[nH]3)[C@H](C)C[C@H]4C)nc2c1C(=O)O,Potency,[2],inactive
same,outcome,[6],inactive
Oc1ccc2c3c1O[C@H]1c4[nH]c5ccccc5c4C[C@@]4(O)C(C2)N(CC2CC2)CCC314 (some centres not stated),Potency,[2],inactive
same,Potency,[5],12.6 µM (active)
same,Potency,Papain (Carica papaya),inactive
C[C@@H]1[C@@H]2Cc3ccc(O)cc3[C@@]1(C)CCN2CC1CC1,Potency,[1],inactive
same,outcome,[6],inactive
C/C(O)=C(\C#N)C(=O)Nc1cc(Br)ccc1Br,Potency,[1],inactive
same,outcome,[6],inactive
same,outcome,[7],inactive
same,Potency,[8],inactive
C=C(C)[C@H]1O[C@H]2CC[C@@]3(C)[C@@](O)(CC[C@H]4[C@@H]5OC(C)(C)[C@H]6C[C@@H]7C(=C)Cc8c(Cl)cc9[nH]c(c5c9c8[C@@]76O)[C@@]43C)[C@]23O[C@@H]3[C@H]1O,Potency,[9],inactive
O=C1/C(=C/c2ccccc2)C[C@@]2(O)[C@H]3Cc4ccc(O)c5c4[C@@]2(CCN3CC2CC2)[C@H]1O5,Potency,[2],inactive
same,Potency,Papain (Carica papaya),inactive
C[N+]1(C)C2CCC1CC(OC(=O)c1c[nH]c3ccccc13)C2 (configuration not stated),Potency,[1],inactive
same,Potency,[2],inactive
same,Potency,Papain (Carica papaya),inactive
C[C@@H]1O[C@@H](O[C@H]2C[C@@H](O)[C@]3(CO)[C@@H]4C(CC[C@]3(O)C2)[C@@]2(O)CC[C@H]([C@@H]3COC(=O)C3)[C@@]2(C)C[C@H]4O)[C@H](O)[C@H](O)[C@H]1O (some centres not stated),Potency,[2],inactive
same,Potency,Papain (Carica papaya),inactive
CC1(C(=O)O)C2CCC(O2)C1(C)C(=O)O (configuration not stated),Potency,[2],inactive
same,outcome,[6],inactive
same,Potency,Papain (Carica papaya),inactive
c1ccc2c(c1)[I+]c1ccccc1-2,Potency,[2],inactive
COC1CC(=O)C23C(=O)NC(CC(C)C)C2C(C)=C(C)C(OO)C3/C=C(\C)CCC(O)C1O (configuration not stated),Potency,[9],inactive
CCNC(=O)[C@H]1O[C@@H](n2cnc3c(N)ncnc32)[C@H](O)[C@@H]1O,Potency,[2],inactive
same,outcome,[6],inactive
same,Potency,Papain (Carica papaya),inactive
C[C@@H]1O[C@H](C[N+](C)(C)C)CS1,Potency,[1],inactive
same,outcome,[6],inactive
O=C(NC1CN2CCC1CC2)c1cc2ccoc2cn1 (configuration not stated),Potency,[2],inactive
same,Potency,Papain (Carica papaya),inactive
CN1CCC[C@@H]1Cc1c[nH]c2ccc(Nc3ncccc3[N+](=O)[O-])cc12,Potency,[2],inactive
same,Potency,[9],inactive
same,Potency,[10],3.01 µM (active)
same,Potency,[11],19 µM (active)
same,Potency,Papain (Carica papaya),inactive
same,Potency,[8],inactive
CC(N)c1cccc(Cl)c1Cl (configuration not stated),Potency,[1],inactive
same,Potency,[2],inactive
same,Potency,Papain (Carica papaya),inactive
C[C@]12CC[C@@H](O)C[C@H]1CC[C@@H]1[C@@H]2CC[C@]2(C)C(=O)CC[C@@H]12,Potency,[9],inactive
CN1CCC(c2c[nH]c3ccc(O)cc23)CC1,Potency,[1],inactive
same,Potency,[2],inactive
same,Potency,Papain (Carica papaya),inactive
CCCn1c(=O)c2[nH]c(C3CCCC3)nc2n(CCCOC(=O)c2ccc(S(=O)(=O)F)cc2)c1=O,Potency,[2],inactive
same,Potency,Papain (Carica papaya),inactive
CCn1cnc2c(Nc3cccc(Cl)c3)nc(N[C@@H]3CCCC[C@@H]3N)nc21,Potency,[2],inactive
same,outcome,[6],inactive
same,Potency,Papain (Carica papaya),inactive
O=C(O)c1cc[c]([Hg][Cl])cc1,Potency,[1],inactive
same,outcome,[4],inactive
same,outcome,[6],inactive
COc1cc(CC(C)N)c(OC)cc1I (configuration not stated),Potency,[1],inactive
same,outcome,[6],inactive
N[C@@H](CCl)C(=O)O,Potency,[1],inactive
same,outcome,[6],inactive
Cc1[nH]c2ccc(O)cc2c1CCN,Potency,[1],inactive
same,Potency,[2],inactive
same,Potency,Papain (Carica papaya),inactive
CC1=CC2/C=C(\C)CCC(O)C3OC(C)(C)OC3CC(=O)OC23C(=O)NC(CC(C)C)C3C1C (configuration not stated),Potency,[9],inactive
O=[N+]([O-])c1ccc2nc(N3CCNCC3)ccc2c1,Potency,[2],inactive
same,outcome,[4],inactive
same,Potency,Papain (Carica papaya),inactive
CCCn1c(C)c(C(=O)c2ccc3ccccc3c2)c2ccccc21,Potency,[1],inactive
same,outcome,[6],inactive
CCCN1CCc2cccc3c2[C@H]1Cc1ccc(O)c(O)c1-3,Potency,[2],inactive
same,outcome,[6],inactive
same,Potency,Papain (Carica papaya),inactive
CC1C/C=C/C(O)C(O)CC/C=C/c2cc(O)cc(O)c2C(=O)O1 (configuration not stated),Potency,[9],inactive
CC(=O)c1c(O)c(C)c(O)c(Cc2c(O)c3c(c(C(=O)/C=C/c4ccccc4)c2O)OC(C)(C)C=C3)c1O,Potency,[1],inactive
same,outcome,[7],inactive
same,Potency,Papain (Carica papaya),inactive
same,Potency,[8],inactive
Nc1cc2c(ncn2CCOCP(=O)(O)O)c(=O)[nH]1,Potency,[2],inactive
same,Potency,Papain (Carica papaya),inactive
C[C@H]1C2Cc3ccc(O)cc3[C@@]1(C)CCN2CC1CC1,Potency,[2],inactive
same,Potency,Papain (Carica papaya),inactive
CC(C)(C)OC(=O)NC1[C@H]2CNC[C@@H]12 (some centres not stated),Potency,[2],inactive
same,Potency,Papain (Carica papaya),inactive
O=c1ccc2[nH]cc(C3=CCNCC3)c2[nH]1,Potency,[2],inactive
same,outcome,[6],inactive
same,Potency,Papain (Carica papaya),25.1 µM (active)
